Bioassay records deposited in PubChem BioAssay by National Center for Advancing Translational Sciences (NCATS).
A selection: hits, their analogues and other compounds. The true share with any hit is near 11%.
FLuc inh: inhibitors of firefly (Photinus pyralis) luciferase. 2.5% of 76,000 active. P08659. purified P. pyralis luciferase, luminescence, biochemical. Potency, µM (highest dose often 115 µM), usual class: inhibitors; note: % is set by controls: 0 for no effect and ±100 for the full control effect; nearly all actives have a fitted effect of over 65% in size
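Luminescence read by CCD imager after adding enzyme (10nM final) to wells holding compound, titrated in qHTS. Substrates 10uM each D-luciferin and ATP; buffer 50mM Tris acetate pH 7.5, 10mM Mg acetate, Tween-20, BSA.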
3T3 cytotox: cytotoxic compounds in NIH 3T3 cells; NIH 3T3 viability, CellTiter-Glo ATP luminescence, 48-72 h; 4.3% of 94,000 active; Potency, µM (series often up to 96.7 µM), for the others: top-dose activity change, negative = cytotoxicity, hits mostly inhibitors; AID 1345082; note: % is set by controls: 0 for no effect and ±100 for the full control effect; nearly all actives have a fitted effect of over 55% in size
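Mouse fibroblast NIH 3T3 cells, 400 per well, received compound via pintool and were incubated for 48 or 72 hr prior to CellTiter-Glo ATP luminescence measurement.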
HEK cytotox: kills HEK 293 cells. 6.6% of 94,000 active. Potency, µM (titrated, usually from 115 µM), for the others: at the highest dose activity change, negative = cytotoxicity, most hits filed as inhibitors. HEK 293 viability, ATP luminescence (CellTiter-Glo), 48-72 h; note: % is set by controls: 0 for no effect and ±100 for the full control effect; nearly all actives have a fitted effect of over 60% in size
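Luminescence from cellular ATP, measured with CellTiter-Glo, indicates HEK 293 viability. Cells plated at 250 cells/well are treated with compound for 48 or 72 hr at 37 degree Celsius before reagent addition.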
hNpr1 antagonist: blocks ANP-stimulated signaling of human Npr1 receptor; P16066; HEK293 hNpr1 GloSensor cGMP, ANP-stimulated luminescence; Potency, µM (highest dose often 46.3 µM), without a hit: top-dose activity change, negative = inhibition, most hits filed as inhibitors; 1.6% of 76,000 active; AID 1347048; calls by dose curve; note: % is set by controls: 0 for no effect and ±100 for the full control effect; nearly all actives have a fitted effect of over 60% in size
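Compound pre-incubated 30 min at room temperature on GloSensor-loaded HEK293 cells stably carrying hNpr1 and the pGS-40F cGMP biosensor. Stimulation uses hNppA at 0.1 nM final; luminescence is taken at baseline and 20 min post-agonist.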
Npr1 antag conf: confirmation of human Npr1 natriuretic peptide receptor antagonists; shares compounds with hNpr1 antagonist; 76% of 1,400 active; HEK293 hNpr1 cGMP GloSensor luminescence, ANP-stimulated; Potency, µM (top dose mostly 57.6 µM), without a hit: top-dose activity change, negative = inhibition, hits mostly inhibitors; calls by dose curve; note: nearly all actives have a fitted effect of over 70% in size
Npr2 selectivity: antagonizes human Npr2, subtype selectivity check | Potency, µM (series often up to 57.6 µM), inactives show top-dose activity change, negative = inhibition, usual class: inhibitors | shares compounds with hNpr1 antagonist | 67% of 1,400 active | HEK293 hNpr2 GloSensor cGMP luminescence, CNP-stimulated | AID 1347046; calls by dose curve; note: nearly all actives have a fitted effect of over 70% in size
Target sequence (P20594 whole entry, looked up): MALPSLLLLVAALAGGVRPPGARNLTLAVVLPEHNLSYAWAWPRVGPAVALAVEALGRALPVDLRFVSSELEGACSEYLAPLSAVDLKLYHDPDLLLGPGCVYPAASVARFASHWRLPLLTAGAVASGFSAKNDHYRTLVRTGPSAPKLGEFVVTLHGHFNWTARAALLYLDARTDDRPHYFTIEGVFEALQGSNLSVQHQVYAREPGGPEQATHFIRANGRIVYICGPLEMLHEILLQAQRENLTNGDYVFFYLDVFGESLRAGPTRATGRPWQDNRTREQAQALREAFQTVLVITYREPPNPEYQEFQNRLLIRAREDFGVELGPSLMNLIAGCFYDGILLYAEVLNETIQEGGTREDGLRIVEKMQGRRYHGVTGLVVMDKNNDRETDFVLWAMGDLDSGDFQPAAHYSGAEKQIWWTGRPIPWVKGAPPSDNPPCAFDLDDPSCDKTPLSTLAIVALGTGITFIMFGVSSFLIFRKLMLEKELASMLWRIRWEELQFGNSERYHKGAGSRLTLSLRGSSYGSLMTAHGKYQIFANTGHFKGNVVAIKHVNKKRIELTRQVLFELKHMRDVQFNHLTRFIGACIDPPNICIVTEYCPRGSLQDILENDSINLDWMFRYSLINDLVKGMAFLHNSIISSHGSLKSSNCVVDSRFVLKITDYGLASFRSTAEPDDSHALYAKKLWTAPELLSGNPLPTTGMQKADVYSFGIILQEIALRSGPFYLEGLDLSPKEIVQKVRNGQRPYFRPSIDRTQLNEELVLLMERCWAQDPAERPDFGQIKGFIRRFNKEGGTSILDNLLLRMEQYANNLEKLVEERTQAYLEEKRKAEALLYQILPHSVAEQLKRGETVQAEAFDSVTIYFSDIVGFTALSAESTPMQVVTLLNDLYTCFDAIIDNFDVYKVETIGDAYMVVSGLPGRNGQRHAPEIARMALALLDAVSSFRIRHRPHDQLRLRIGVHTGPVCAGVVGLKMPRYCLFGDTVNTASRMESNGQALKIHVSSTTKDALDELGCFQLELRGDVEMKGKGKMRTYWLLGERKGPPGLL
FLuc counter: FLuc enzyme inhibition, Npr1 counter-screen; shares compounds with hNpr1 antagonist; 0.7% of 1,400 active; purified FLuc enzyme, luminescence, Km substrate; Potency, µM (titrated, usually from 57.6 µM), for the others: at the top dose activity change, negative = inhibition, most hits filed as inhibitors; note: series mostly up to about 58 µM; 0% is about no effect
GloSensor cGMP: control cell line activity, Npr1 antagonist counter-screen. Potency, µM (doses to about 57.6 µM), for the others: at the highest dose activity change, negative = inhibition, hits mostly inhibitors. 69% of 1,400 active. shares compounds with hNpr1 antagonist. HEK293 GloSensor cGMP, SNP-stimulated, luminescence; calls by dose curve; note: % is set by controls: 0 for no effect and ±100 for the full control effect; nearly all actives have a fitted effect of over 70% in size
The depositor's hits bear a star; i = inactive; ? = inconclusive; / = no result given; [ ] = dose if it differs, or a comment. Unless noted, calls come from the whole dose curve; as a rule, active = well fitted curve in the direction sought with a large enough effect; inconclusive = small, poorly fitted or top-dose-only effect, or another doubt; inactive = no such curve, though single readings can be large; an effect the other way counts as inactive or inconclusive. Potency is the fitted concentration of half-maximal effect.

SMILES	FLuc inh	3T3 cytotox	HEK cytotox	hNpr1 antagonist	Npr1 antag conf	Npr2 selectivity	FLuc counter	GloSensor cGMP
CC1Oc2ccc(NC(=O)c3ccc(F)cc3)cc2CN(Cc2ccc3c(c2)OCO3)C1=O (stereo unspecified)	i	?	?	?	24.3µM*	?	0.6%	30.6µM*
COc1ccc(NC(=O)C2(Cc3cccnc3)CCCCC(=O)N2)c(OC)c1 (stereo unspecified)	/	?	-9.6%	/	/	/	/	/
O=C(NCc1cc2n(n1)CCN(C1CCCCC1)C2)c1noc2c1CCCC2	i	-17.2%	-20.7%	4.9%	/	/	/	/
Cc1cc2c(N3CCC(NCc4noc(C5CCC5)n4)CC3)ncnc2s1	i	?	?	2µM*	1.53µM*	3.06µM*	2.2%	1.72µM*
O=C(NCc1cccc(F)c1)c1nc2c(o1)CCN(Cc1cc(F)ccc1F)CC2	i	50.1µM*	?	?	39.6µM*	?	0.3%[86.2 µM]	39.6µM*
COc1cccc(CNC(=O)[C@@H]2C[C@@H](O)CN2C2CCN(C(=O)CCc3ccccc3)CC2)c1	i	-18.2%	-1.5%	-0.3%	/	/	/	/
Cn1cc(CC(=O)N2CCCc3ncc(C(=O)N4CCC(c5ccccc5)CC4)cc32)c2ccccc21	i	?	39.8µM*	15.8µM*	21.7µM*	21.7µM*	6.2%	19.3µM*
COc1ccc(-c2noc(CC3CCN(C(=O)C4(c5ccc(OC)cc5)CC4)CC3)n2)cc1	i	?	?	1.41µM*	2.73µM*	3.43µM*	3.6%	3.06µM*
O=C(c1csc(N2CCN(c3ccccc3)CC2)n1)N1CCCCCC1	i	?	?	10µM*	21.7µM*	21.7µM*	-10.5%	19.3µM*
Cc1nn(-c2ccccc2)c2c1C(C(C)C)N(C1CCN([S+](C)(=O)[O-])C1)C2=O (stereo unspecified)	/	?	-21.2%	/	/	/	/	/
CCN(Cc1ccccc1)C(=O)C1CCN(c2cnn(C)c(=O)c2)C1 (stereo unspecified)	/	-28.1%	-2.9%	/	/	/	/	/
CC(=O)N1CCCC(C(=O)N2CCCC(c3nc4ccncc4[nH]3)C2)C1 (stereo unspecified)	/	-1.6%	1.6%	/	/	/	/	/
O=C(C1CCCN([S+](=O)([O-])c2cccc(C(F)(F)F)c2)C1)N1CCC(c2nc3ccncc3[nH]2)C1 (stereo unspecified)	/	-30.5%	-19.5%	/	/	/	/	/
O=C1CCN(Cc2ccccn2)CCCC(c2nc(-c3cnccn3)no2)CCN1 (stereo unspecified)	i	-17.7%	-21.4%	0.2%	/	/	/	/
Cc1cc2cc(C(=O)N3CCN(c4nc5ccccc5s4)CC3)ccc2o1	i	-4.2%	?	?	/	/	/	/
COc1ccc(C[C@H](NC(=O)C2=C[C@@H](NS(=O)(=O)c3cccs3)[C@@H](O)[C@H](O)C2)C(N)=O)cc1	i	2.0%	0.1%	3.6%	/	/	/	/
Cc1ccccc1CC(=O)N1CCC2(CC1)NC(=O)N(c1ccc(F)cc1)N2	i	?	?	11.2µM*	17.2µM*	21.7µM*	-20.6%	19.3µM*
COc1ccc(-c2ccc3c(c2)C(=O)N2CCN(C(=O)c4cccc(F)c4)C[C@@H]2C(=O)N3)cc1	?	-30.6%	?	-6.5%	/	/	/	/
O=C(Cc1cccc(F)c1)N1CCC2(CC1)N=C(c1ccc(Cl)cc1)NO2	i	?	?	?	24.3µM*	?	2.6%	24.3µM*
CNC(=O)c1cc(C2CC2)nc2c1c(C1CCCN1C(=O)c1ccc(C)cc1)nn2C (stereo unspecified)	/	-28.5%	-9.4%	/	/	/	/	/
CC(C)OC(=O)N1CCC(COc2ccc3c(cnn3CC[S+](C)(=O)[O-])c2)CC1	i	?	?	15.8µM*	15.7µM*	22.2µM*	-12.2%[86.2 µM]	14µM*
O=C(C1CCC1)N1CCC(n2cc(-c3nc(-c4ccccc4)no3)nn2)CC1	i	?	?	?	24.3µM*	24.3µM*	-11.6%	21.7µM*
O=C(CC1=C2CCCCC2N(Cc2ccc(F)cc2)C1=O)NCCc1c[nH]c2ccccc12 (stereo unspecified)	i	?	?	-18.3%	/	/	/	/
CCOC(=O)CN1C(=O)CCN(C(=O)CC(C)(C)C)CC(OC)c2ccccc21 (stereo unspecified)	/	?	-17.5%[57.5 µM]	/	/	/	/	/
CCOc1cc2c(cn1)NCCN(Cc1ccncc1Cl)C2	i	?	?	35.5µM*	31.4µM*	?	3.6%[86.2 µM]	39.6µM*
SMILES	FLuc inh	3T3 cytotox	HEK cytotox	hNpr1 antagonist	Npr1 antag conf	Npr2 selectivity	FLuc counter	GloSensor cGMP
COCc1cccc(-c2ccc3ncn(-c4ccc(F)cc4F)c(=O)c3n2)c1	i	?	-23.2%[172 µM]	4.2%[70.6 µM]	/	/	/	/
COc1ccc(C(=O)NCCc2noc(-c3ccccc3)n2)cc1F	i	?	?	?	?	-16.9%	1.2%	6.8%
COc1ccc(CN2CCC3(C2)C(=O)Nc2ccccc23)cc1 (stereo unspecified)	/	-1.5%	?	/	/	/	/	/
CC(C)Oc1ccc(CNC(=O)C2Cn3cccc3C(=O)N2Cc2ccccc2)cc1 (stereo unspecified)	i	?	?	-9.4%	/	/	/	/
COc1ccc(C2=NOC3(CCN([S+](=O)([O-])c4cccc(OC)c4)C3)C2)cc1 (stereo unspecified)	i	?	28.2µM*	12.6µM*	24.3µM*	27.3µM*	-0.1%	24.3µM*
CN1CCC(N2C[C@@H]3C[C@H]2C(=O)N(Cc2cccnc2)c2ccccc2O3)CC1	i	i	i	1.5%[70.6 µM]	/	/	/	/
O=C(CCCc1ccccc1)N1CCC(Cc2nc(-c3ccc(F)cc3)no2)CC1	i	?	?	7.94µM*	10.9µM*	12.2µM*	3.1%	10.9µM*
CN(Cc1ccccc1)C(=O)c1ccc2c(c1)NC(C)(COc1cccnc1)CO2 (stereo unspecified)	i	-29.3%[138 µM]	?	31.6µM*	31.4µM*	31.4µM*	2.8%[86.2 µM]	22.2µM*
COc1ccc(C(=O)N[C@@H]2CCC[C@@H]2C(=O)NCc2ccccc2C(F)(F)F)cc1	i	-8.3%	-35.2%	-6.6%	/	/	/	/
O=C(NC1CCN(c2nc3ncccc3o2)C1)c1ccc(C(F)(F)F)cc1 (stereo unspecified)	/	-12.1%	0.0%	/	/	/	/	/
CC(=O)N1CCN(C(=O)C2CCN(Cc3ccccc3-c3cccnc3)CC2)CC1	/	i	i	/	/	/	/	/
